CHT block = inhibitors of human choline transporter CHT | Q9GZV3 | CHT-expressing cells, membrane potential dye, choline response; active compounds read low | B-score at 10 µM | actives 0.86% (n = 310,000);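 active means B-score over 3 SD under the library average, and starting fluorescence ratio not unusually high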;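 further: choline stimulus applied at its EC90 after an EC20 pre-addition; B-score computed on integrated fluorescence ratio after choline addition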
ANO1 block = inhibitors of mouse TMEM16A calcium-activated chloride channel | Q8BHY3 | actives 1.2% (n = 310,000) | HEK293 TMEM16A/YFP iodide influx fluorescence, ionomycin | AID 588511 | normalized B-score (activity score, 25-100; higher = stronger inhibition) at 10 µM;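 active means ratio plate-corrected score three or more library SD toward inhibition, starting fluorescence score within five deviations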;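 further: score derived from kinetic fluorescence span divided by baseline fluorescence per well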
Target sequence (Q8BHY3 whole entry, looked up): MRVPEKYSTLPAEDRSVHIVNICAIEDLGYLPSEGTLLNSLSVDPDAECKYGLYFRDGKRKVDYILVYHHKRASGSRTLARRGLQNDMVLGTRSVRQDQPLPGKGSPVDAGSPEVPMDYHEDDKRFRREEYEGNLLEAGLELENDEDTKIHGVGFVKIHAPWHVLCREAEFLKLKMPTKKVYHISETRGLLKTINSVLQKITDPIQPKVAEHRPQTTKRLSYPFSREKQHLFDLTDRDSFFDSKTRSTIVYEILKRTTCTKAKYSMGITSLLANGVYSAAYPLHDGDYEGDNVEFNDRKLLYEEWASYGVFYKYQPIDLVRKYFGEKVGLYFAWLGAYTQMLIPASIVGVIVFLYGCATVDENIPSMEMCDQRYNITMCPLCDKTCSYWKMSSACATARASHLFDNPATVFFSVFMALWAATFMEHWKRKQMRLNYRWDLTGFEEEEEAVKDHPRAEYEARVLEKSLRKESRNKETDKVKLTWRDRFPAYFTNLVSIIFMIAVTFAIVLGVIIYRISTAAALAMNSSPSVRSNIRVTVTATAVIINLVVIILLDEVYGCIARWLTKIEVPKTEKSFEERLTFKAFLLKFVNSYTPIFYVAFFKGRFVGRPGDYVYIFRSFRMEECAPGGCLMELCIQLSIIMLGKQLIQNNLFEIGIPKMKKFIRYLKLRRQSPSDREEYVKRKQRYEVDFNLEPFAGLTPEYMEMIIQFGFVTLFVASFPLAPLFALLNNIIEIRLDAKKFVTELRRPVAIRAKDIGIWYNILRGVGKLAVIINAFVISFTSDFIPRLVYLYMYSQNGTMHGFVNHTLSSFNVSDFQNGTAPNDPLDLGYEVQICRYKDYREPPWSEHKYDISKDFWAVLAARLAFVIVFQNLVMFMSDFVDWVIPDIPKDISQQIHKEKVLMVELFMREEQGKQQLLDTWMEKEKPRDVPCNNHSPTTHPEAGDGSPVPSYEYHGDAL
CHT allo act = allosterically activates the human high affinity choline transporter; Q9GZV3; CHT-expressing cells, membrane potential dye, choline EC20; active compounds read high; LV-AA mutant CHT in HEK293 cells; B-score at 10 µM; actives 0.49% (n = 310,000);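 active means initial fluorescence not abnormally high and integrated response B-score, plate-corrected, over 3 SD above library mean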
ANO1 activ = activates or potentiates the mouse TMEM16A chloride channel; Q8BHY3; HEK293 TMEM16A/YFP-H148Q/I152L, iodide quench fluorescence; active compounds read low; B-score at 10 µM; actives 0.3% (n = 340,000);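 active means fluorescence-ratio B-score plate-corrected deviation score at least 3 library SD below zero, with starting fluorescence score within 5 deviations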;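 further: channel opened by trigger with iodide after compound preincubation; score built on the fluorescence ratio of max minus min over baseline; more negative score means more quench and so TMEM16A activation or potentiation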
CHT act confirm = human CHT activation, confirmatory screen. shares compounds with CHT allo act. AID 504833. activation, % at 10 µM. CHT-expressing cells, membrane potential dye fluorescence (FDSS); % of choline EC20–EC90 response window; HEK293 expressing CHT LV-AA mutant; choline added at its EC20. actives 91% (n = 2,500);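 active means primary screen active, with duplicate mean activation above negative control mean plus 3 SD, cut at about 11% in these data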
HEK293 MP dye = activity in parental HEK293 cells lacking CHT | shares compounds with CHT allo act | membrane potential dye fluorescence (FDSS); measured after EC20 choline addition | ratio readout change at 10 µM, hits read low | actives 62% (n = 2,500) | AID 623908;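 active means duplicate-averaged ratio beyond 3 SD from buffer wells, up or down, though filed actives are nearly all decreases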
Starred values were filed as active, the others as inactive; i = inactive; nt = no result given. Only some compounds are listed: those with a hit (about 2.3% of all), similar ones and a draw of the others.

SMILES	CHT block	ANO1 block	CHT allo act	ANO1 activ	CHT act confirm	HEK293 MP dye
c1cc2c3c(cccc3c1)C(N1CCCCCC1)=N2	i	i	i	i	50*	-57*
CC(C)CC(c1nnnn1C(C)(C)C)N1CCN(C2CCCC2)CC1 (stereo unspecified)	i	i	6.6*	i	15*	i
COc1ccc(C2=NCCn3cccc32)c(OC)c1	i	i	i	i	43*	-49*
Cc1c(C(O)CN2CCN(Cc3ccc4c(c3)OCO4)CC2)c2ccccc2n1C (stereo unspecified)	i	i	6.8*	i	31*	-27*
CCCN(C(=O)CSc1nc(C2CC2)n(-c2ccccc2)n1)C1CCS(=O)(=O)C1 (stereo unspecified)	nt	nt	nt	i	nt	nt
CN(C)c1cc[n+](CC(=O)Nc2ccc([N+](=O)[O-])cc2Cl)cc1	i	i	6.5*	i	5	-33*
CC(C)C[C@H](CO)Nc1nc(Nc2cccc(Cl)c2)c2ncn(C(C)C)c2n1	i	i	i	i	nt	nt
O=C(Nc1ccc(OC(F)F)cc1)c1cc[n+]([O-])cc1	i	i	i	i	nt	nt
CCCC[C@@H]1C[C@H]1[C@@H](NC(=O)c1cccs1)c1ccc(C(F)(F)F)cc1	i	i	i	nt	nt	nt
CC(C)OC(=O)c1ccc(COC(=O)c2cccc(-c3nnc(-c4ccccc4)o3)c2)cc1	i	i	i	i	nt	nt
Cc1cc(NC(=O)CCC(=O)N(c2ccccc2F)C(C(=O)NC2CCCC2)c2ccccc2)no1 (stereo unspecified)	i	i	i	i	nt	nt
CC1C(=O)C(C)C(c2ccccc2)N(N=O)C1c1ccccc1 (stereo unspecified)	nt	nt	nt	i	nt	nt
O=C(CNc1cccc(F)c1)Nc1cccc(S(=O)(=O)N2CCCCC2)c1	nt	nt	nt	i	nt	nt
c1ccc(-c2cc3ccccc3[nH]2)cc1	i	i	i	i	nt	nt
Cc1ccc([N+](=O)[O-])cc1-c1ccc(/C=N/NC(=O)CN2CCOCC2)o1	i	i	i	i	51*	-51*
COc1ccc(-c2csc(NC(=O)CC(NC(C)=O)c3ccccc3)n2)cc1OC (stereo unspecified)	i	i	i	i	nt	nt
CCC(=O)Nc1ccccc1C(=O)OC(c1ccccc1)c1ccccc1	i	i	7.3*	i	27*	i
CCOC(=O)c1ccc2ncc(C(=O)OCC)c(NCCN(C)C)c2c1	i	i	i	i	36*	-36*
O=C1CN(C(=O)c2ccccc2[N+](=O)[O-])C(c2ccccc2)c2cc(Br)ccc2N1 (stereo unspecified)	i	i	6.7*	i	24*	i
COc1ccc(CNCCC(c2ccccc2)c2ccc(OC(C)C)cc2)cc1OC (stereo unspecified)	i	i	7.5*	i	8	i
Cc1cc(C(=O)COC(=O)c2cnccn2)c(C)n1-c1ccc(Br)cc1	nt	nt	nt	i	nt	nt
CCCc1ccc(S(=O)(=O)N2CCN(Cc3ccco3)CC2)cc1	i	i	i	i	nt	nt
O=C(N/N=C/c1c[nH]c2ccccc12)C1CC1(c1ccccc1)c1ccccc1 (stereo unspecified)	i	i	i	i	nt	nt
Cc1ccc(C(=O)C[n+]2cccc3cc(C)ccc32)cc1	i	i	i	i	38*	-35*
COc1ccc(N2CC(C)Cn3c2nc2c3c(=O)n(Cc3ccc(F)cc3)c(=O)n2C)c(OC)c1 (stereo unspecified)	i	i	i	i	18*	i
Cc1cc(Br)cc2c1NC(=O)C2(O)CC(=O)c1ccco1 (stereo unspecified)	i	i	i	i	nt	nt
CN1CCN(CC(=O)Nc2sc3c(c2C(=O)Nc2ccccc2)CCCC3)CC1	i	i	i	i	45*	-31*
CC(=O)Nc1ccc(S(=O)(=O)N2CCC(C(=O)NCCC(=O)NCc3ccncc3)CC2)cc1	i	i	i	i	nt	nt
Cc1ccc(N=C2NC(=O)/C(=C/c3cn(C)c4ccccc34)S2)cc1C	i	i	i	i	nt	nt
CCC1=[N+](C)c2cccc3cccc(c23)N1C	i	i	9.6*	i	71*	-86*
